In PubChem BioAssay AID651568 (National Center for Advancing Translational Sciences (NCATS), 2012):
Screen size: about 1,200 compounds; about 55 (5%) were called active. Inconclusive results (about 15%) are left out. Calls follow the shape of the dose curve; as a rule, active = well fitted inhibition curve with a large enough effect; inconclusive = small, poorly fitted or top-dose-only effect; inactive = no such curve, though single readings can be large or run the other way. Only a selection was taken, and actives are over-represented in it overall.

experiment: qHTS Assay to Find Inhibitors of Chronic Active B-Cell Receptor Signaling: Hit Validation in Renilla Reporter Assay; conditions: TMD8 IkB-Renilla luciferase reporter, NF-kB signaling; series mostly up to 57.5 µM; activity change, negative = inhibition: at the top concentration; also: nearly all actives have a fitted effect of over 70% in size
Source text: Diffuse large B-cell lymphoma (DLBCL) is the most common category of non-Hodgkin lymphoma, with ~20,000 new cases per year in the United States. DLBCL should be regarded as a collection of different neoplasms. Microarray gene expression analysis has defined two principal types of DLBCL, named for their similarity to normal B cell stages or activation states: a germinal center B-cell (GCB) type, and an activated B-cell (ABC) type. In ABC-DLBCL, a constitutive high-level activity of the NF-kappaB family of transcription factors has been observed (1) and NF-kappaB target genes are more highly expressed in ABC primary tumors than in GCB tumors. Functional studies have shown a constitutive high-level activity of the IkappaB (inhibitor of kappa-B) kinase (IKK) complex. […] Further analysis of DLBCL primary tumors for NF-kappaB target gene expression imply that although CARD11 is required for constitutive IKK activity in all ABC-DLBCL lines, mutations in CARD11 may be the root cause of IKK activation only in lines or tumors with such mutations. In other words, CARD11 mutations may explain NF-kappaB activation in only 10% of ABC-DLBCL cases. […] This process has been termed 'chronic active BCR signaling' (CABS). The goal of this screen is to find small-molecule inhibitors of the CABS pathway found in ABC-DLBCL lines using a cell-based assay that measures IkappaBalpa stability, which has already been extensively validated in the OCI-Ly3 line (PubChem AID:445; REF: 4). […] Hits from the primary screen were tested in this orthogonal secondary assay. NIH Molecular Libraries Probe Production Network [MLPCN] NIH Chemical Genomics Center [NCGC] MLPCN Grant: R03 DA031086 PI Name: Dr. R. Eric Davis
The IkB-Photinus/Renilla reporter assay differs from the primary assay in that the reporters are constitutively expressed, and based on luciferases that are different from the click beetle luciferases and each other. These differences should help to eliminate artifactual sources of activity specific to the primary assay. This assay uses the Dual-Glo substrate from Promega; extensively validated in a 96-well format, it could be converted to a smaller-well format. All lines needed for the IkB-Photinus/Renilla assay have already been prepared and extensively validated
% is scaled to controls: 0 for no effect and ±100 for the full control effect; potency is read from the fitted curve at half-maximal effect.

SMILES	Potency	activity change, negative = inhibition
COc1cc(C2c3cc4c(cc3CC3COC(=O)C32)OCO4)cc(OC)c1OC (stereo unspecified)	–	-14.9% (inactive)
COc1cc2c(c(OC)c1OC)-c1ccc(O)c(=O)cc1C(NC(C)=O)CC2 (stereo unspecified)	–	-5.2% (inactive)
CC(C)CCCn1c(O)c(/C=C2/C=CC=N2)c(=O)[nH]c1=O	–	-20.5% (inactive)
COc1ccc(C=C2C(=O)N(C)C(=O)N(C)C2=O)cc1COc1ccc(NC(C)=O)cc1	–	-13.9% (inactive)
C/C(=N\N1CCCCC1)c1c(O)[nH]c(=O)[nH]c1=O	–	-0.419% (inactive)
C=CC[C@@H](CC/C=C/C=C/CC/C=C\[C@@H]1CSC([C@@H]2C[C@@H]2C)=N1)OC	30.1 µM (active)	–
Cc1cc(C)c(C(=O)CN2CCOCC2)c(C)c1	–	-9.8% (inactive)
CCCC[C@@H](C)C[C@@H](C)C(=O)N(C)[C@@H](CC(C)C)C(=O)N[C@H](C(=O)N(C)[C@H](C(=O)N1C[C@@H](O)C[C@H]1C(=O)N1C(=O)C=C[C@@H]1C)C(C)C)C(C)OC(C)=O (stereo partly specified)	26.9 µM (active)	–
COc1ccc(C(=O)Oc2cccc3cccnc23)cc1S(=O)(=O)N1CCOCC1	–	-25.8% (inactive)
CN1C(=O)CN=C(c2ccc(Cl)cc2)c2cc(Cl)ccc21	–	3.92% (inactive)
CCc1ccccc1N1C(=O)/C(=C/c2ccc(N3CCN(C)CC3)o2)C(=O)NC1=S	–	-9.48% (inactive)
COc1ccc(Cc2nccc3cc(OC)c(OC)cc23)cc1OC	–	-12.3% (inactive)
COc1cc2c(c(OC)c1OC)-c1ccc(O)cc1[C@@H](NC(C)=O)CC2	–	-2.7% (inactive)
CC[C@]12CC[C@H](O)CC1=CCC1C2CC[C@]2(C)C(=O)CCC12 (stereo partly specified)	–	-2.46% (inactive)
CCCCOCCCn1c(N)c(C(=O)OCCOC)c2nc3ccccc3nc21	–	-1.2% (inactive)
CCNC(=O)[C@H]1O[C@@H](n2cnc3c(N)ncnc32)[C@H](O)[C@@H]1O	–	-8.48% (inactive)
COc1cc2c3cc1Oc1cc(ccc1O)C[C@@H]1c4c(cc(OC)c(O)c4Oc4ccc(cc4)C[C@H]3N(C)CC2)CCN1C	23.9 µM (active)	–
O=c1c2ccccc2[se]n1-c1ccccc1	15.1 µM (active)	–
O=C1C(=O)c2cccc3cccc1c23	26.9 µM (active)	–
C#CCOc1cc(C2C3=C(COC3=O)Nc3cc4c(cc32)OCO4)ccc1OC (stereo unspecified)	–	-16.5% (inactive)
COc1ccc(-c2nn(CCC#N)cc2C(=O)Nc2ccc(C(C)=O)cc2)cc1[N+](=O)[O-]	–	2.38% (inactive)
